About 8,600 (12%) of roughly 69,000 compounds showed an effect of 50% or more. The list comes from a sample in which strong results are over-represented; it also holds similar structures and randomly drawn compounds.

Drawing on ChEMBL document CHEMBL4513216, “Probing the Open Global Health Chemical Diversity Library for Multistage-Active Starting Points for Next-Generation Antimalarials” (ACS Infect Dis, 2020), this text covers INHIBITION for 69 compounds.

For the test, the system named is Plasmodium berghei. Kind of test: Screen against P. berghei liver stage (PbLuc), transformed with Luciferase, at 10uM. Type of test: functional, HepG2. The settings on record: tested at 10 uM.
For the compound `O=C([C@H]1C[C@H]2OCC[C@H]2N(Cc2ccco2)C1)N1CCCO1`, the INHIBITION was 34.6%. In the case of `CC(C)CCN1CCN(CC(=O)Nc2ccc3nsnc3c2)CC1` it was 58.3%; in that of `Cc1ccc(CC2CCCN(S(C)(=O)=O)C2)nc1` (centres undefined), 21.9%; in that of `c1ccc(OC[C@]23COC[C@H]2CN(c2ncccn2)C3)nc1`, 31.9%. In the case of `CCCNC(=O)c1cc(C(C)C)nc(N2CCCC2)n1` it was 32.5%.

On to `COc1ccc(F)c(-c2cc(NCCO)nc(N)n2)c1`, for which the INHIBITION is listed as -76.6%. Next, `O=C1CC[C@H]2[C@H](CCN2C(=O)C2CCCO2)N1Cc1ccncc1` (some centres undefined): 8.69%; `CCOc1ccccc1CNS(=O)(=O)c1ccc2c(c1)CCCC(=O)N2`: 19.4%. Take `Cc1nc(C)c(C(=O)NCCNc2ncccn2)s1`: the INHIBITION is listed as 38.8%.

Consider `CCS(=O)(=O)CCN1CCC(N(C)Cc2noc(C(C)C)n2)C1` (centres undefined), for which the INHIBITION was 21.2%. Next, `O=C(Nc1cccc(CN2CCOC2=O)c1)N1CCOCC1`: 5.14%.

As for `CC(C)c1nc(CN(C)C(=O)CCNC(=O)c2ccccc2F)no1`, the INHIBITION was 12.4%.

For the compound `CN1CCN(C2CCN(CCOc3ccccc3)CC2)C1=O`, the INHIBITION is 40.2%.

For the compound `O=C(NCCn1ccnc1)c1ccn(-c2ccccc2F)n1`, the INHIBITION is given as 7.27%.

As to `COc1ccc(CNC(=O)Nc2cccnc2N2CCCC2)cc1OC`, the INHIBITION was determined as 31.2%. In the case of `CN(C)S(=O)(=O)N1CC[C@]2(C[C@@H](OCc3ccccn3)CO2)C1` it was 39.4%; in that of `CC(C)(C)CNC(=O)c1ccc(C(=O)O)cn1`, 11.3%; in that of `COCCO[C@H]1CCN(c2ccc(C)nn2)[C@H]1Cc1cnn(C)c1`, 13.7%. Next, `Cc1noc(C)c1CN1CCn2cc(CNc3ccccn3)nc2C1`: 88.1%; `Cc1occc1C(=O)N1CCC2(CCCN(Cc3cccs3)C2)C1` (centres undefined): -60.9%. Next, `CCSc1cccc(NCc2cccnc2)c1`: 85.2%. Turning to `CN(Cc1nccn1C)C1CCCN(Cc2noc(C3CC3)n2)C1` (centres undefined), the INHIBITION was found to be -25.8%. Regarding `Cn1cc(C(=O)Nc2ccc3c(c2)N(C(=O)c2ccco2)CC3)nn1`, the INHIBITION worked out at 20.1%. Next, `CCOc1cccc(CNCc2ccc(NC(=O)NC(C)C)cc2)c1`: -18%; `Cc1c(NC(C)C(C)C)cccc1C(=O)NCc1nnc(C)n1C` (centres undefined): -20.8%; `Cc1nn(C)c(C)c1OCC(=O)NCC(O)Cc1ccccc1` (centres undefined): 67.4%. Consider `Cc1cc(C)c2c(N3CCN(CCN4CCOCC4)CC3)ncnc2n1`, for which the INHIBITION was 40.3%.

With `CC(C)OCCCNC(=O)CS(=O)(=O)Cc1cccc(Cl)c1`, the INHIBITION is listed as -63.3%. For the compound `Cc1ccsc1CN(Cc1cccnc1)C1CC(C)(C)NC(C)(C)C1`, the INHIBITION is listed as 33.7%. In the case of `O=C1CCC[C@]2(CN(S(=O)(=O)N3CCCCC3)C[C@H]2c2cccnc2)N1` it was 17.4%; in that of `Cc1ccc([C@]2(O)CC[C@H]3CN(Cc4ccncc4)C[C@H]32)nc1`, 66.4%. In the case of `O=C(c1ccccc1)N1CCC2(CCCN2c2ncccn2)CC1` it was -22.1%; in that of `O=C(Nc1cc(F)ccc1OCC1CCCO1)NC1CC1` (centres undefined), -12.1%; in that of `Cc1nc(C2CCCN2Cc2cc(Cl)c3c(c2)OCCO3)no1` (centres undefined), 45.4%.

As to `CC(C)c1noc(CCC(=O)N2CCSCC2)n1`, the INHIBITION was 51.8%. Next, `NC(=O)CN1CCCC1c1csc(Nc2cnccn2)n1` (centres undefined): 51.5%; `CCOC(=O)N(C)CC(=O)NCCc1coc(-c2ccc(C)cc2)n1`: 11.4%. With `COCCNCc1cc2cc(C)cc(C)c2[nH]c1=O`, the INHIBITION is 14.6%. Next, `CC1CCN(C(CNC(=O)Cn2cccn2)c2cccs2)CC1` (centres undefined): 32.3%; `Cc1ccc(O)c(CNCC(C)c2nc3ccccc3o2)n1` (centres undefined): 43.1%.

`Cc1ccc(C(=O)N2CCN(C)C3(CCC(=O)N(C)CC3)C2)c(F)c1` (centres undefined): the INHIBITION is on record as 15.8%. In the case of `Cc1nc(C)n(CC2CCCN(c3ncnc4sccc34)C2)n1` (centres undefined) it was 72.9%; in that of `Cc1ccc2c(n1)N(CCn1cccn1)CCN(S(C)(=O)=O)C2`, -73.5%; in that of `Cn1cc(-c2cc(C(F)(F)F)nn2CCC#N)cn1`, 20.1%. Next, `CC1CCN(c2ccc3c(-c4ncc(C(=O)O)s4)noc3c2)CC1`: 23.1%; `CC(C)CN1CC(C(=O)NCc2cccnc2-n2cccn2)CC1=O` (centres undefined): 19.5%; `O=S(=O)(C1CC1)N1CCO[C@H]2[C@@H](Oc3ncccc3F)CC[C@@H]21`: -30%.

Take `CCNc1nnc(SCC(=O)N2CCN(Cc3ccc(Cl)s3)CC2)s1`: the INHIBITION is recorded as 40.5%. In the case of `O=C(Cc1nc(-c2ccncc2)n[nH]1)N1CCOCC1`, the INHIBITION is 78.8%. Next, `CCC[C@@H]1CN(Cc2ccccc2-c2ccco2)C[C@H]1NC(C)=O`: -20%. In the case of `c1csc(CN2CCc3nc(N4CCOCC4)nc(NC4CC4)c3C2)n1` it was 57.1%; in that of `CCc1nc(CN2CCCC(NCc3cc(C)no3)C2)no1` (centres undefined), 29.5%.

In the case of `O=C([C@@H]1C[C@@H]2CCN(Cc3ccc4c(c3)OCO4)C[C@@H]2O1)N1CCCC1`, the INHIBITION was 33.4%. For the compound `N#Cc1ccc(N2CCC3(CC2)COCCN3Cc2cccnc2)cc1`, the INHIBITION is listed as -6.46%. Next, `Cc1nc(C2CCCN(C(=O)CCn3ccccc3=O)C2)no1` (centres undefined): 29.7%; `CC(C)CCN1CCc2nc(N3CCOCC3)nc(NC(C)C)c2C1`: 70.2%. Next, `O=C(COc1ccc(-n2cccn2)nn1)NC1CCCCC1`: -10.6%; `O=C(c1ccoc1)N1CC[C@@H]2O[C@@H](COCCN3CCCC3)CC[C@@H]21`: 31.1%.

For `CN(C)S(=O)(=O)N1CCN(C(=O)c2cc(-c3ccc(Br)s3)n[nH]2)CC1`, the INHIBITION worked out at 11.2%. In the case of `COc1cccc(CN2CCc3nc4ccsc4c(=O)n3CC2)c1` it was 54.4%; in that of `CC(=O)N1CCO[C@@H]2CN(S(=O)(=O)c3cccs3)CC[C@@H]2C1`, 21.6%; in that of `O=C(NCCN1CCCCCC1=O)c1ccn(-c2ccc(F)cc2)n1`, 13.3%.

`NCCC1CN(c2nc(-c3ccccc3)nc3c2CCNC3)CCO1` (centres undefined): the INHIBITION was determined as 38.2%. In the case of `Cc1nc(C)n(CC2CCCN(CCc3ccccc3)C2)n1` (centres undefined) it was 38.8%. In the case of `Cc1ccoc1C(=O)NC1CCN(Cc2csc3c(F)cccc23)CC1` it was 87.4%; in that of `O=C(NCCc1cnccn1)C1(N2CCCCC2)Cc2ccccc2C1`, 43.7%. Next, `Cc1ccn2ncc(C(=O)N3CCCC(n4nc(C)nc4C)C3)c2n1` (centres undefined): 11.5%; `Cc1cc(CN2C[C@@H]3COC[C@]3(CNC(=O)N(C)C)C2)no1`: 45.1%; `CC1CN(c2cc(CNCc3cccc4c3OCCO4)ccn2)CCO1` (centres undefined): -26.2%.
